Inconclusive results are not listed. Unmarked numbers belong to inactive results. Active and inactive are the calls of the source. Calls come from the whole dose curve; as a rule, active = well fitted inhibition curve with a large enough effect; inconclusive = small, poorly fitted or top-dose-only effect; inactive = flat fitted curve, though single readings scatter.
Assay: Primary qHTS for inhibitors of nuclear receptor binding SET domain protein 2 (NSD2) in an isogenic RCH-ACV NSD2 p.E1099K mutant (9B) (AID 1645876); note: nearly all actives have a fitted effect of over 70% in size
Conditions: RCH-ACV (leukaemia line) NSD2 E1099K (9B) viability, CellTiter-Glo, 72 h; series mostly up to 44.9 µM; activity change, negative = viability loss: at the top concentration
% is set by controls: 0 for no effect and ±100 for the full control effect; potency is the fitted concentration of half-maximal effect.

Row | SMILES | outcome | activity change, negative = viability loss | Potency
1 | CC1(O)CC(O)C2(O)C=COC(O[C@@H]3O[C@H](CO)[C@@H](O)[C@H](O)[C@H]3O)C12 (some centres not stated) | inactive | – | –
2 | CC1CCC2C(C(=O)O)=COC(O[C@@H]3O[C@H](CO)[C@@H](O)[C@H](O)[C@H]3O)C12 (some centres not stated) | – | -13.2% | –
3 | CC1OC2OC(=O)C3(C)CC4=C(CO)C5=C(CC(=O)C4(C)C(C1=O)C23)C(C)(C)OC(=O)C5 (configuration not stated) | – | -21.8% [at 17.3 µM] | –
4 | CC1(C)CC[C@]2(C(=O)O[C@@H]3O[C@H](CO)[C@@H](O)[C@H](O)[C@H]3O)CC[C@]3(C)C(=CCC4[C@@]5(C)C[C@@H](O)[C@H](O)[C@@](C)(CO)C5CC[C@]43C)C2[C@@H]1O (some centres not stated) | – | -9.49% [at 17.3 µM] | –
5 | CCCC(=O)O[C@@H]1[C@@H]2[C@@H](OC(C)=O)[C@]3(C)C(=O)[C@H]4[C@@H](OC(C)=O)C(C)(C)C[C@H]4[C@]3(C)C(=O)[C@@]2(OC(C)=O)C[C@@H]1C | – | -23.4% [at 17.3 µM] | –
6 | CC1(C)[C@@H](O)CC[C@]2(C)[C@H]3CC=C4[C@@H]5C[C@](C)(C(=O)O)CC[C@]5(C)CC[C@@]4(C)[C@]3(C)CC[C@@H]12 | – | 3.28% | –
7 | C/C=C/C(O)C1OC(=O)CC1Nc1ccc(C(=O)O)cc1 (configuration not stated) | – | -6.14% | –
8 | CC1(C)CCC2(C(=O)OC3OC(CO)C(O)C(O)C3O)CCC3(C)C(=CCC4C5(C)CCC(O)C(C)(C(=O)O)C5CCC43C)C2C1O (configuration not stated) | – | -6.74% [at 17.3 µM] | –
9 | CC(=O)OC[C@]12[C@H](OC(C)=O)C(=O)[C@@H]3[C@@H](OC(C)=O)[C@@]14O[C@@]3(C)COC(=O)c1cccnc1[C@@H](C)[C@H](C)C(=O)O[C@@H]([C@H](O)[C@@H]2OC(C)=O)[C@]4(C)O | – | -2.26% [at 17.3 µM] | –
10 | C=C(C(=O)OC)C1C(O)CC2(C)C(=O)CCC(O)(CO)C2C1O (configuration not stated) | – | 4.78% | –
11 | C[C@H](CCC(=O)O)[C@H]1CC[C@H]2[C@@H]3C[C@H](O)[C@@H]4C[C@H](O)CC[C@]4(C)[C@H]3CC[C@]12C | inactive | – | –
12 | CC[C@H]1OC(=O)[C@H](C)[C@@H](O[C@H]2C[C@@](C)(OC)[C@@H](O)[C@H](C)O2)[C@H](C)[C@@H](O[C@@H]2O[C@H](C)C[C@H](N(C)C)[C@H]2O)[C@](C)(O)C[C@@H](C)C(=O)[C@H](C)[C@H]2OC(=O)O[C@@]21C | inactive | – | –
13 | CC1=C(C)C(=O)OC(C(C)C2CCC3C4C5OC5C5(O)CC(OC6OC(CO)C(OC7OC(C)C(O)C(O)C7O)C(O)C6O)CC(O)C5(C)C4CCC23C)C1 (configuration not stated) | inactive [at 17.3 µM] | – | –
14 | CN[C@@H]1[C@H](O[C@H]2[C@H](O[C@@H]3[C@@H](O)[C@H](O)[C@@H](N=C(N)N)[C@H](O)[C@H]3N=C(N)N)O[C@@H](C)[C@]2(O)C=O)O[C@@H](CO)[C@H](O)[C@H]1O | – | – | inactive
15 | C=C(C)C(=O)OC1C(OC(C)=O)/C(C=O)=C\CC/C(CO)=C/C2OC(=O)C(=C)C21 (configuration not stated) | – | – | 3.17 µM (active)
16 | COc1c2c(c(C)c3c1C(=O)OC3)OC1(C)CC(O)C(C(C)(C)O)C(C)(CCC(=O)O)C1C2 (configuration not stated) | – | 1.64% [at 17.3 µM] | –
17 | CC1=CC(=O)[C@H]2C(C)(C)CCC[C@]2(C)[C@@]1(O)CO | inactive | – | –
18 | Nc1ncnc2c1ncn2CCNCCCCCO | – | 3.43% | –
19 | CC(C)(O)CC(CO)NC(=O)CC(O)CC(=O)Cc1ccccc1 (configuration not stated) | – | -12.3% | –
20 | CC1CCC2(C(=O)O)CCC3(C)C(=CCC4C5(C)CCC(O)C(C)(CO)C5CCC43C)C2C1(C)O (configuration not stated) | – | -6.7% [at 17.3 µM] | –
21 | CC1=C(C)C(=O)OC(C(C)C2CCC3C4CC=C5CC(OC6OC(COC7OC(CO)C(O)C(O)C7O)C(O)C(O)C6O)CC(O)C5(C)C4CCC23C)C1 (configuration not stated) | – | -13% [at 17.3 µM] | –
22 | O=C1NC(=O)C(c2cn3c4c(cccc24)CCC3)C1c1c[nH]c2ccccc12 (configuration not stated) | – | – | 1.03 µM (active)
23 | CC1(C=O)CC[C@]2(C(=O)O[C@@H]3O[C@H](CO)[C@@H](O)[C@H](O)[C@H]3O)CC[C@]3(C)C(=CCC4[C@@]5(C)C[C@H](O)[C@H](O[C@@H]6OC[C@@H](O)[C@H](O)[C@H]6O)[C@@](C)(CO)C5CC[C@]43C)C2C1 (some centres not stated) | inactive [at 9.23 µM] | – | –
24 | Cn1cncc1C(N)(c1ccc(Cl)cc1)c1ccc2c(c1)c(-c1cccc(Cl)c1)cc(=O)n2C (configuration not stated) | – | – | 4.17 µM (active)
25 | CC1CC(=O)C2=C(CCC3(O)C(O)c4c(O)cccc4C(=O)C23O)C1 (configuration not stated) | – | -4.65% | –
26 | C=C(C)C1CC[C@]2(C(=O)O)CC[C@]3(C(=O)O)[C@H](CCC4[C@@]5(C)CC[C@H](O)C(C)(C)C5CC[C@]43C)C12 (some centres not stated) | – | -0.727% [at 17.3 µM] | –
27 | CC(C)[C@H]1CC[C@@]2(O)COC(=O)[C@H]2[C@@H]1/C=C(\CO)C(=O)O | – | -1.08% | –

— PubChem BioAssay (NCATS)
